Assay results from PubChem BioAssay AID1159580 (chemical genetic matrix, 2015).
Out of some 5,500 compounds screened, about 2,000 (36%) were called active. Not shown: some 18% with an inconclusive outcome. No stated cut-off is given here; in the data, active means normalized growth mostly below about 0.91 (no sharp cut-off); inconclusive means no clear call, values can overlap the other calls; inactive means mostly above about 0.92. Some of the results follow.

Test: chemical genetic growth profiling, strain panel (AID 1159580);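 further: tested at 20 µM; growth read once vehicle control cultures reached saturation at 30 °C; 1 = growth at the plate median or of vehicle wells; lower values mean less growth of the strain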
Details: S. cerevisiae deletion strains, growth OD

Measured: normalized growth

CN[C@@H]1[C@@H](O)C(OC2[C@@H](N)C[C@@H](N)[C@H](O[C@H]3O[C@H](C(C)O)[C@@H](O)[C@H](O)[C@H]3N)[C@H]2O)OC[C@]1(C)O (stereo not given in full)
inactive: locus YAL021C, strain ccr4, hits give low values 0.963 | locus YAL026C, strain drs2, hits give low values 0.984 | locus YAL030W, strain snc1, hits give low values 0.986 | locus YBL061C, strain skt5, hits give low values 0.978 | locus YBR009C, strain hhf1, hits give low values 0.989 | locus YBR023C, strain chs3, hits give low values 0.973 | locus YBR171W, strain sec66, hits give low values 0.968 | locus YBR231C, strain swc5, hits give low values 0.991 | locus YBR279W, strain paf1, hits give low values 0.981 | locus YCL011C, strain gbp2, hits give low values 0.969 | locus YCL016C, strain dcc1, hits give low values 0.976 | locus YCL061C, strain MRC1, hits give low values 0.985 | locus YCL069W, strain vba3, hits give low values 0.966 | locus YCR088W, strain abp1, hits give low values 0.978 | locus YDL005C, strain med2, hits give low values 0.967 | locus YDL040C, strain nat1, hits give low values 0.997 | locus YDR001C, strain nth1, hits give low values 0.982 | locus YDR069C, strain doa4, hits give low values 0.969 | locus YDR137W, strain rgp1, hits give low values 1.02 | locus YDR159W, strain sac3, hits give low values 0.969 | locus YDR195W, strain ref2 0.973 | locus YDR297W, strain sur2, hits give low values 0.979 | locus YDR334W, strain swr1, hits give low values 0.967 | locus YDR335W, strain msn5, hits give low values 0.979 | locus YDR392W, strain spt3, hits give low values 0.938 | locus YEL003W, strain gim4, hits give low values 0.982 | locus YEL037C, strain rad23, hits give low values 0.977 | locus YEL061C, strain CIN8 (second series), hits give low values 0.985 | locus YER015W, strain faa2, hits give low values 0.964 | locus YER016W, strain bim1, hits give low values 0.981 | locus YER111C, strain swi4, hits give low values 0.977 | locus YER155C, strain BEM2 (second series), hits give low values 0.966 | locus YFR010W, strain ubp6, hits give low values 0.971 | locus YGL167C, strain pmr1, hits give low values 0.977 | locus YGL173C, strain kem1, hits give low values 0.96 | locus YGL227W, strain vid30, hits give low values 0.98 | locus YGL240W, strain doc1, hits give low values 0.977 | locus YGL253W, strain hxk2, hits give low values 0.963 | locus YHR013C, strain ard1, hits give low values 0.976 | locus YHR027C, strain rpn1, hits give low values 0.977 | locus YHR030C, strain SLT2, hits give low values 1.05 | locus YHR079C, strain IRE1, hits give low values 1.05 | locus YHR142W, strain chs7, hits give low values 0.966 | locus YJL092W, strain hpr5, hits give low values 0.96 | locus YJL095W, strain BCK1 (second series), hits give low values 0.966 | locus YJL095W, strain BCK1, hits give low values 0.989 | locus YJL115W, strain asf1, hits give low values 0.984 | locus YJL129C, strain trk1, hits give low values 0.97 | locus YJL154C, strain vps35, hits give low values 0.976 | locus YJL164C, strain tpk1, hits give low values 0.984 | locus YJL166W, strain qcr8, hits give low values 0.982 | locus YJL187C, strain SWE1, hits give low values 0.988 | locus YJR066W, strain TOR1, hits give low values 0.995 | locus YKL160W, strain elf1, hits give low values 0.988 | locus YKR026C, strain gcn3, hits give low values 0.979 | locus YKR091W, strain srl3, hits give low values 0.971 | locus YLL001W, strain dnm1, hits give low values 0.988 | locus YLL026W, hits give low values 0.971 | locus YLL041C, strain sdh2, hits give low values 0.976 | locus YLR027C, strain aat2, hits give low values 0.973 | locus YLR113W, strain HOG1, hits give low values 0.995 | locus YLR221C, strain rsa3, hits give low values 0.974 | locus YLR258W, strain gsy2, hits give low values 0.969 | locus YLR262C, strain YPT6 (second series), hits give low values 1.02 | locus YLR320W, strain mms22, hits give low values 0.976 | locus YLR342W, strain FKS1, hits give low values 0.972 | locus YLR357W, strain rsc2, hits give low values 0.977 | locus YLR370C, strain arc18, hits give low values 0.962 | locus YLR384C, strain iki3, hits give low values 0.958 | locus YML120C, strain ndi1, hits give low values 0.981 | locus YMR058W, strain fet3, hits give low values 0.985 | locus YMR125W, strain sto1, hits give low values 0.975 | locus YMR129W, hits give low values 0.989 | locus YMR205C, strain PFK2, hits give low values 1.01 | locus YMR231W, strain pep5, hits give low values 0.965 | locus YNL071W, strain lat1, hits give low values 0.975 | locus YNL183C, strain NPR1, hits give low values 0.942 | locus YNL209W, strain ssb2, hits give low values 0.994 | locus YNL248C, strain rpa49, hits give low values 0.987 | locus YNL322C, strain KRE1 (second series), hits give low values 0.967 | locus YNR049C, strain mso1, hits give low values 0.979 | locus YOR001W, strain rrp6, hits give low values 0.969 | locus YOR070C, strain gyp1, hits give low values 0.974 | locus YOR080W, strain dia2, hits give low values 0.975 | locus YOR083W, strain WHI5, hits give low values 0.976 | locus YOR106W, strain vam3, hits give low values 0.964 | locus YOR231W, strain MKK1, hits give low values 1.04 | locus YOR265W, strain rbl2, hits give low values 0.983 | locus YOR270C, strain vph1, hits give low values 0.981 | locus YOR290C, strain snf2, hits give low values 0.954 | locus YPL051W, strain arl3, hits give low values 0.983 | locus YPL078C, strain atp4, hits give low values 0.995 | locus YPL106C, strain sse1, hits give low values 0.988 | locus YPL240C, strain hsp82, hits give low values 0.977 | locus YPL256C, strain CLN2, hits give low values 1.02
